Compounds with a hit are over-represented: about 4% of the library has one in this group of screens.
Mtb FBA inh – Mtb FBA enzyme inhibitors, primary screen, biochemical, fluorescence, strain H37Rv | Fructose-bisphosphate aldolase (Mycobacterium tuberculosis (strain ATCC 25618 / H37Rv)), … | 2.3% of 360,000 active | purified M. tuberculosis FBA, fluorescence read-out | AID 588726, 2011 | inhibition, % at 1 µM; in the data active means inhibition above about 27%;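 further: 0% = vehicle and 100% = reference inhibitor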
Rv3671c inh – Rv3671c serine protease inhibitors, primary screen, biochemical, fluorescence polarization, M. tuberculosis H37Rv. P9WHR9. inhibition, % at 5.96 µM. 0.048% of 320,000 active; in the data active means inhibition above about 38%;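 further: extracellular domain of Rv3671c used as enzyme; 0% = enzyme with DMSO and 100% = no enzyme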
Target sequence (P9WHR9 whole entry, looked up, the tested form may be a part): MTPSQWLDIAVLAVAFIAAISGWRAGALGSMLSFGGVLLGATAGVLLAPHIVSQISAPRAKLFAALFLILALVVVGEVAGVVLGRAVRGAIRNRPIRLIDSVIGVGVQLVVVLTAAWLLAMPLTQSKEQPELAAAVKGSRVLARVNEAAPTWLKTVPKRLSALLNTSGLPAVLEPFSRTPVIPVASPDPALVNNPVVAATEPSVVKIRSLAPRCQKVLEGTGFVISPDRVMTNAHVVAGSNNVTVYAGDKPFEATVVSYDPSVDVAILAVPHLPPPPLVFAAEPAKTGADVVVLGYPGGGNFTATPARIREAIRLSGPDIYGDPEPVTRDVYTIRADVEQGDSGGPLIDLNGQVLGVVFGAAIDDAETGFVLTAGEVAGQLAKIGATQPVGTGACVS
Mtb bLac sens – beta-lactam sensitization of Mtb H37Rv, H37Rv; inhibition, % at 25 µM; AID 434955, 2010; 0.27% of 330,000 active; M. tuberculosis H37Rv growth with meropenem, percent inhibition;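 further: growth measured after seven days incubation then overnight dye step; 0% = bacteria only wells and 100% = bacteria with antibiotic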
GDH-TPI inh – GDH-TPI coupling enzyme inhibitors, primary screen, artefact control for M. tuberculosis FBA inhibitor project, biochemical, absorbance, full deck | AID 588335, 2011 | inhibition, % at 4.8 µM | 1.2% of 360,000 active | GDH-TPI coupled enzyme counterscreen, NADH absorbance; in the data active means inhibition above about 30%;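 further: 0% = DMSO wells and 100% = wells lacking the enzyme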
RecA splice inh – Mtb RecA intein splicing inhibitors, primary screen, biochemical, fluorescence, HTS. cell-free RecA intein splicing. 0.75% of 290,000 active. Protein RecA (Mycobacterium tuberculosis (strain ATCC 25618 / H37Rv)), P9WHJ3. AID 2221, 2009. inhibition, % (test concentration not listed); in the data active means inhibition above about 30%; inconclusive means no clear call, values can overlap the other calls;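 further: 0% = vehicle wells and 100% = reference inhibitor control wells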
Mtb UGM inh – M. tuberculosis UGM enzyme inhibitors, primary screen, biochemical, fluorescence polarization, single point; 0.06% of 320,000 active; UDP-galactopyranose mutase (Mycobacterium tuberculosis (strain ATCC 25618 / H37Rv)), …; inhibition, % at 10 µM; purified UGM, fluorescence polarization probe displacement; in the data active means inhibition above about 10%, passing the limit was not always enough; inconclusive means no clear call, values can overlap the other calls
GFP chromophore – counter-screen: blocks GFP chromophore formation, dose response, counter-screen, biochemical, fluorescence, homogeneous; shares compounds with RecA splice inh; cell-free GFP chromophore formation; EC50, µM; 83% of 2,100 active
Starred values were filed as active, the others as inactive; ? = inconclusive; . = no result given. Unless noted, how the calls were made is not given here.

SMILES	Mtb FBA inh	Rv3671c inh	Mtb bLac sens	GDH-TPI inh	RecA splice inh	Mtb UGM inh	GFP chromophore
COc1ccc(N(C(=O)CCl)C(C(=O)NC2CCCCC2)c2cccnc2)cc1 (stereo unspecified)	1	-5	4	-8	75*	-3	11*
COc1ccc(C(=O)N2CCC(C(=O)O)CC2)c2ccccc12	0	-11	3	-5	-2	3	.
COCCCn1c(N)c(C(=O)NCc2ccco2)c2nc3ccccc3nc21	.	-81	-9	.	-266	-4	.
COC(=O)C1=C(C)NC(=O)NC1c1ccccc1Cl (stereo unspecified)	0	2	5	1	1	-2	.
O=[N+]([O-])c1c(Nc2ccccc2)ccc2nonc12	-17	-6	-5	-6	1	0	.
O=CNc1cc(-c2cccc(O)c2)cn2c(-c3ccc(F)cc3)cnc12	3	.	.	-2	.	.	.
Cn1c(=O)c2cc(NC(=S)NC3CCCCC3)ccc2n1Cc1cccc(C(F)(F)F)c1	16	.	.	2	.	.	.
O=C(O)c1ccc(/C=N/N2CCN(c3ccccc3)CC2)cc1	-1	.	-1	10	0	-1	.
O=C(/C=C/c1cccc(Cl)c1)NCCCN1CCOCC1	-1	-3	-1	-7	-3	0	.
CCc1[nH]nc2c1C(c1ccc(Br)s1)C(C#N)=C(N)O2 (stereo unspecified)	-2	-7	8	6	.	-1	.
CC1=NN(Cc2ccccc2)C(=O)C1C(c1ccc(Cl)cc1)C(C#N)C#N (stereo unspecified)	1	1	0	9	80*	2	6.2*
Cc1c(Cl)cccc1NC(=O)COC(=O)C12CC3CC(CC(O)(C3)C1)C2	1	7	-9	8	.	-1	.
O=C(Cc1cc(=O)[nH][nH]1)N/N=C/C=C/c1ccccc1	0	1	9	13	85*	1	18*
CCCCn1[nH]c(-c2ccccc2)cc1=O	3	-147	9	6	97*	0	2.8*
N#Cc1cc(-c2ccccc2)nc(Oc2ccccc2)n1	0	-8	-3	5	60*	0	33*
COc1ccc(/C=C/C(=O)OCC(=O)c2c(N)n(C)c(=O)n(C)c2=O)cc1	-4	-10	4	16	-1	3	.
COC(=O)CN1C(=O)C2(C(C#N)=C(N)Oc3c2c(C)nn3-c2ccccc2)c2ccccc21 (stereo unspecified)	-1	5	-2	6	75*	0	15*
c1ccc(CCNCc2cccs2)cc1	2	.	-3	7	33*	-1	>38
CC1=NN(c2ccccc2)C(=O)/C1=C\c1cc(C)n(-c2cccnc2)c1C	0	-6	-11	4	33*	-2	31*
Cc1nnc(NC(=O)c2nc(S(=O)(=O)Cc3ccccc3C)ncc2Cl)s1	3	-7	1	14	67*	-2	>38
[O-]C1=N/[N+](=C/c2ccc(Cl)cc2)CC1	1	-4	-11	-8	73*	0	29*
CCOC(=O)C1=C(C)n2c(s/c(=C/c3cccc([N+](=O)[O-])c3)c2=O)=NC1c1ccc(O)c(OC)c1 (stereo unspecified)	-1	8	.	9	35*	3	36*
COc1ccc(-c2oc3ccc(-c4cc(OC)c(OC)c(OC)c4)cc3c2-c2ccc(OC)nc2)cc1	4	-5	96	20	-1	0	.
Cc1[nH]n(-c2ccccc2)c(=O)c1C(C[N+](=O)[O-])c1ccc(F)cc1 (stereo unspecified)	0	-90	98	-2	76*	-2	22*
COc1ccc(C(=O)/C=C/Sc2nc3ccccc3o2)cc1	0	-17	98	11	46*	-2	>38
SMILES	Mtb FBA inh	Rv3671c inh	Mtb bLac sens	GDH-TPI inh	RecA splice inh	Mtb UGM inh	GFP chromophore
Cc1[nH]nc2c1C(c1cccs1)C(C#N)=C(N)O2 (stereo unspecified)	2	-3	1	5	54*	-1	34*
C=CCNc1oc(Cc2cccc3ccccc23)nc1C#N	3	0	-8	6	7	1	.
COc1cccc(C(=O)C2CCCN(Cc3ccccn3)C2)c1 (stereo unspecified)	-1	-10	.	11	5	1	.
Nc1nc(-c2ccco2)nn1C(=O)c1ccc(Cl)cc1	3	1	2	-5	34*	1	>38
O=C(CCl)N1CCN2C(=O)c3ccccc3C12c1ccc(Cl)cc1 (stereo unspecified)	1	5	95	-5	83*	1	4.2*
COc1ccc(-c2nc(S(=O)(=O)c3ccccc3)c(NCCCN3CCOCC3)o2)cc1	1	0	5	3	.	-5	.
CC(C)c1ccc(C(=O)N2CCCC(c3cc(C(=O)Nc4ccc5c(c4)OCO5)no3)C2)cc1 (stereo unspecified)	1	.	.	-2	.	.	.
CC(C)CNC(=O)CSc1nc2scc(-c3ccccc3)c2c(=O)[nH]1	0	-6	-7	-8	3	0	.
Nc1ccc2nc(Cc3ccccc3)[nH]c2c1	1	-16	-1	6	30*	2	>38
Cc1cc(=O)oc2c(C)c(OC(=O)c3ccco3)ccc12	6	2	14	-5	-31	0	.
COc1ccc(NC(=O)C/C(C)=N/NC(=O)c2ccccn2)c(OC)c1	2	2	99	2	-2	-5	.
Oc1cccc(Nc2nc(-c3ccccc3Cl)nc3ccccc23)c1	2	-26	6	10	35*	-1	>38
N#Cc1ncc(Cc2ccccc2)nc1C#N	3	4	9	-9	82*	-1	5*
CCc1nc(N2CCN(C(=O)CCl)CC2)c2c3c(sc2n1)CC(C)CC3 (stereo unspecified)	0	-8	101	-6	87*	2	2.6*
CCO/C=C1/C(=O)N(C)C(=O)c2cc(OC)ccc21	3	-31	-7	0	85*	-1	>38
Cc1ccc(-n2nc(C)c3c2OC(N)=C(C#N)C3c2ccc(C)o2)cc1 (stereo unspecified)	-5	-13	-6	14	80*	0	17*
CCOC(=O)N1C(=O)[C@@](c2ccc(Cl)cc2)(C(C)C)N1C(=O)OCC	1	4	1	0	49*	-1	33*
